# Reference: PubChem BioAssay AID1851 (National Center for Advancing Translational Sciences (NCATS), 2009)
# “And” between values parts separate entries of the source, which are not always exact repeats. Equal values may be shown once. Screen size: about 16,000 compounds; about 4,000 (25%) were called active. Inconclusive results (about 26%) are left out. The call rests on the fitted dose curve; in most records, active means well fitted curve in the direction sought with a large enough effect; inconclusive means small, poorly fitted or top-dose-only effect, or effect the other way; inactive means no such curve, though single readings can be large or run the other way. Not all results are given here. Some compounds were tested as several samples or in several runs, with calls that do not always agree.
# Target: Cytochrome P450 2C9 (Homo sapiens) (UniProt P11712)
# Sequence (P11712 whole entry, looked up): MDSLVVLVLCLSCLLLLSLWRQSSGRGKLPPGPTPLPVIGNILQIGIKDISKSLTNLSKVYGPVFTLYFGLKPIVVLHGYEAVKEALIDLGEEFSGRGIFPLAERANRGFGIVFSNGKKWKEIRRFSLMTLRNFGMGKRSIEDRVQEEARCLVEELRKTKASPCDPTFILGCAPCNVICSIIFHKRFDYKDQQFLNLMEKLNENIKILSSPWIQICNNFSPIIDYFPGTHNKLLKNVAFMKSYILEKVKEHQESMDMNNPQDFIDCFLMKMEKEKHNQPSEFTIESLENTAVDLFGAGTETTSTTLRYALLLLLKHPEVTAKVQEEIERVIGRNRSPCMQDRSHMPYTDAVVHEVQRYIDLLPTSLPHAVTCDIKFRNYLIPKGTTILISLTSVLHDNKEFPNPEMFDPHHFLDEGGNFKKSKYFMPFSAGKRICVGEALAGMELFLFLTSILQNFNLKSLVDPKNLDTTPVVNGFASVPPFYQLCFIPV
# Assay: Cytochrome panel assay with activity outcomes
# Conditions: recombinant CYP, pro-luciferin dealkylation, luminescence, p450-cyp2c9; series mostly up to 57.1 µM; activity, negative = inhibition: at the top concentration
# On the % scale 0 is the no-effect control and ±100 the full control effect.
Structure (SMILES),"activity, negative = inhibition",AC50
C=CCn1c(=O)c2c(nc(-c3ccc(S(=O)(=O)O)cc3)n2C)n(C)c1=O,23.6% (inactive),
CCCCc1ccc(NC(=S)NCc2cccs2)cc1,,12.6 µM (active)
CCN(CC)S(=O)(=O)c1cc(C(=O)Nc2ccccc2C(=O)O)ccc1OC,,2.24 µM (active)
CCOC(=O)N/N=C1/C[C@@H](O)[C@@H](O)[C@@H]2[C@@H]3C(=O)N(CC)C(=O)[C@H]3CC[C@@H]12,9.77% [at 11.4 µM] (inactive),
Clc1ccccc1-c1ccc2ncnc(NCCN3CCOCC3)c2c1,24.6% [at 2.29 µM] (inactive),
CCCCCC1=C2CNC(CC(C)C)(C(=O)OC)C=C2C(C)C1=O (stereo not given),,3.16 µM (active)
CSc1nc2ccccc2cc1/C=C(\C#N)c1ccc(Cl)cc1Cl,,25.1 µM (active)
CCCCNC(=O)NC1C(NC(=O)NCCCC)N(C)C(=O)N1C (stereo not given),-17% (inactive),
CC(CP(=O)(O)O)NC(=O)Cc1ccccc1 (stereo not given),-17.6% (inactive),
C#CCCCO/N=C1/C[C@@H](O)[C@@H](O)[C@@H]2[C@@H]3C(=O)N(C4CCCCC4)C(=O)[C@H]3CC[C@@H]12,-15% [at 11.4 µM] (inactive),
COCCNc1nc(-c2ccccc2C(F)(F)F)nc2ccccc12,-9.26% [at 2.29 µM] (inactive),
Cc1ccc(S(=O)(=O)Oc2ccc(C3C4=C(CCCC4=O)OC4=C3C(=O)CCC4)cc2)cc1,,3.98 µM (active)
N=C(N)c1ccc(N=Nc2c(O)ccc3c2[nH]c2ccccc23)cc1,-5.45% [at 11.4 µM] (inactive),
CCN(C(=O)COc1cc(=O)n(C)c2ccccc12)c1cccc(Cl)c1,,7.94 µM (active)
Cc1ccc(C(=O)NN2CCOCC2)cc1,-10.7% (inactive),
CO/N=C\[C@@H](NS(=O)(=O)c1ccc(C)cc1)[C@H](C)/C=C\CC(=O)OC,-27.4% [at 11.4 µM] (inactive),
CC(C)NC[C@@H](O)c1ccc(O)c2ncccc12,11% [at 11.4 µM] (inactive),
NNS(=O)(=O)c1cc(C(=O)O)cc(C(=O)O)c1,-5.43% [at 11.4 µM] (inactive),
Cn1c(=O)c2c(nc(Cl)n2Cc2ccc(Cl)c(Cl)c2)n(C)c1=O,,6.31 µM (active)
Cc1nn(C(C)C(=O)N2CCc3ccccc32)c(C)c1[N+](=O)[O-] (stereo not given),,11.2 µM (active)
CC1=C/C(=C(/c2ccc(O)c(C)c2)c2ccccc2C(=O)O)C=CC1=O,,0.01 µM (active)
CCc1nnc2sc(-c3ccc(NC(=O)c4ccco4)cc3)nn12,-20.6% (inactive),

Structure (SMILES),"activity, negative = inhibition",AC50
COc1ccc(O[C@H]2C=C[C@@H](c3ccccc3)O[C@@H]2CON=C(C)C)cc1,11.9% [at 11.4 µM] (inactive),
O=C(O)CSc1ccn(Cc2ccccc2)c1,-1.85% [at 11.4 µM] (inactive),
CCC(=O)O[C@@]1(C(=O)SCF)[C@@H](C)C[C@H]2[C@@H]3C[C@@H](F)C4=CC(=O)C=C[C@@]4(C)[C@]3(F)[C@@H](O)C[C@]21C,,inactive
O=C(c1csnn1)N1CCC2(CC1)CN(Cc1cc(C(F)(F)F)cc(C(F)(F)F)c1)C2,17.2% (inactive),
COc1ccc(CNC(=O)C(c2ccc(C)cc2)N(Cc2cccs2)C(=O)c2ccc3c(c2)OCCO3)cc1 (stereo not given),,7.08 µM (active)
CCOC(=O)c1nn(-c2ccccc2)c(-c2ccccc2)c1C(=O)c1ccccc1,,10 µM (active)
CCOc1cc(C)c(S(=O)(=O)Nc2ccc3cn[nH]c3c2)cc1C,,2.82 µM (active)
c1ccc2c(CSc3nnc(-c4ccncc4)o3)cccc2c1,,0.178 µM (active)
COc1ccccc1CN1CC[C@@]2(CCCN(C(=O)c3ccco3)C2)C1,5.94% (inactive),
Cc1ccc(-n2ncc3c2ncn2nc(-c4ccco4)nc32)c(C)c1,-11.5% (inactive),
CC(C)/C(=N/[N+](C)(C)C)c1ccccc1,9.65% [at 11.4 µM] (inactive),
CSc1nc(C)c2c(n1)N(c1ccc(C(F)(F)F)cc1)CC2,-10.3% (inactive),
CCCC[C@@H]1C[C@H]1C(NC(=O)c1cccs1)c1ccc(C(F)(F)F)cc1 (stereo not given in full),,1.58 µM (active)
COCCn1nc2cc(C(=O)NCc3cc(C(F)(F)F)cc(C(F)(F)F)c3)ccc2c1OC,-29.5% (inactive),
CN1C(=O)/C(=N\OC(=O)c2cccc3ccccc23)c2ccccc21,,2.82 µM (active)
Fc1ccc(CSc2ncnc3sc4c(c23)CCCC4)cc1,,11.2 µM (active)
N#Cc1c(NC(=O)C2CC(c3ccccc3Cl)=NO2)sc2c1CCC2 (stereo not given),,0.708 µM (active)
CCOc1ccc2nc3cc(N=Nc4ccc(N)nc4N)ccc3c(N)c2c1,1.7% [at 11.4 µM] (inactive),
CN1CCN(c2nc(-c3ccoc3)nc3ccccc23)CC1,6.78% [at 2.29 µM] (inactive),
COC(=O)C1=C(C)[C@@H](O)[C@@H](C)[C@H](c2c(OC)c(OC)c(C)c(OC)c2OC)O1,-3.08% [at 11.4 µM] (inactive),
N[C@@H](C(=O)O)c1ccc(C(=O)O)c(C(=O)O)c1,,12.6 µM (active) and inactive
COc1ccc(/C=N/NC(=O)c2ccccc2)cc1CN1CCN(c2ccc(F)cc2)CC1,,11.2 µM (active)

Structure (SMILES),"activity, negative = inhibition",AC50
Cc1cccc(NC(=S)N2CCC(N(C)CC3CCCO3)CC2)c1C (stereo not given),-8.61% (inactive),
N#Cc1c(-c2ccccc2)no[n+]1[O-],4.32% (inactive),
C[C@H](C[C@H](N)C(=O)O)C(=O)O,-0.378% (inactive),
COCC(=O)N1CCC2(CC1)CN(C(=O)Nc1cccc(F)c1)C2,-3.38% (inactive),
O=C(O)C[n+]1ccccc1,6.61% [at 11.4 µM] (inactive),
CCS(=O)(=O)c1ccc(C(=O)Nc2ccccc2)c(Cl)c1Cl,,10 µM (active)
COc1cc(N=C(N)N=C(N)N)c2ncccc2c1,8.03% [at 11.4 µM] (inactive),
COC(=O)c1c(-c2ccc3ccccc3c2)csc1NC(=O)Cc1ccc(OC)c(OC)c1,,0.447 µM (active)
CC(C)Cn1c(-c2ccc(Cl)cc2)cnc1SCC(=O)N1CCOCC1,,14.1 µM (active)
CCN1C(=O)[C@H]2[C@@H]3[C@H](O)[C@H](O)CC(=O)[C@H]3CC[C@H]2C1=O,17.2% [at 11.4 µM] (inactive) and 0.779% [at 11.4 µM] (inactive),
NCCCCCCCCCCNS(=O)(=O)c1cccc2c(Cl)cccc12,,0.0501 µM (active)
COc1ccc(COC(=O)N/N=C2/C[C@@H](O)[C@@H](O)[C@@H]3[C@@H]4C(=O)N([C@@H](C)c5ccccc5)C(=O)[C@H]4CC[C@@H]23)cc1,-19.2% [at 11.4 µM] (inactive),
COc1ccc(-n2c(=O)[nH]cc(C(=O)Nc3ccc4c(c3)OCCO4)c2=O)cc1,,7.08 µM (active)
CCCN(CCC)CCCNC(=O)c1cc2cc3ccc(OC)cc3nc2o1,-13% (inactive),
NCC[C@H]1CCC[C@H](CCN)N1,18.1% (inactive),
C=CCn1c(Cc2c[nH]c3ccccc23)nnc1SCC(=O)NCc1ccccc1,,14.1 µM (active)
CC1(CCC#N)N=C(SCCC#N)N(c2ccccc2)C1=O (stereo not given),-16.7% (inactive),
CC(C)C1NC(=S)N(Cc2ccccc2)C1=O (stereo not given),,8.91 µM (active)
CCCC/C=C/C(NC(=O)c1ccc(C(F)(F)F)cc1)c1ccccc1 (stereo not given),,2 µM (active)
Cc1ccccc1NC1=C(C(=O)c2ccccc2)N(C)S(=O)(=O)c2ccccc21,,3.55 µM (active)
CCOC(=O)N1CCC(NC(=O)CS(=O)(=O)Cc2nc(-c3cccc(OC)c3)oc2C)CC1,,25.1 µM (active)
O=C(NCCCN1CCN(c2ccccc2F)CC1)C1CCC(=O)N1C1CCCCC1 (stereo not given),-1.7% (inactive),

Structure (SMILES),"activity, negative = inhibition",AC50
CN(C)c1nc(NCc2ccccc2)nc(N/N=C/c2ccc(Cl)cc2Cl)n1,-11.7% (inactive),
Cc1ccn2cc(CSc3ccccc3N)nc2c1,-1.78% (inactive),
CC(=O)c1cc2c(cc1NC(=O)CCCC(=O)O)OCO2,0.864% (inactive),
Cn1nnnc1SCc1ccccc1[N+](=O)[O-],-16.4% (inactive),
Cc1ccc(C)c(C(=O)CN2C3=NCCCN3c3ccccc32)c1,-20.6% (inactive),
CC1CCN(C(NC(=O)c2ccco2)C(=O)c2ccccc2)CC1 (stereo not given),,2.51 µM (active)
CC(=O)NC(CCS(C)(=O)=O)C(=O)Nc1c(F)cccc1F (stereo not given),-3.82% (inactive),
CCn1cnc2sc(C(=O)N3CCN(c4ccc(OC)cc4)CC3)c(C)c2c1=O,,7.94 µM (active)
Cc1cnn(CCC(=O)NNC(=S)Nc2ccc(F)cc2)c1,-25.6% (inactive),
CC(C)=NNc1ncnc2nc[nH]c12,-11.9% [at 11.4 µM] (inactive),
Cn1c(=O)c(-c2ccc(Cl)cc2)nc2cncnc21,3.26% (inactive),
COc1ccccc1CNc1nc(-c2ccccc2CN(C)C)nc2ccccc12,5.51% [at 2.29 µM] (inactive),
CSc1nncc(/C(C)=N\Nc2ccccc2)n1,,4.47 µM (active)
CCCCNN,-5.3% [at 11.4 µM] (inactive),
CCCOc1ccc(C2C(=O)N(C3CCCCC3)CC(=O)N2C2CC2)cc1OC (stereo not given),,10 µM (active)
CC(C)=CCC/C(C)=C/CO/N=C1/C[C@@H](O)[C@@H](O)[C@@H]2[C@@H]3C(=O)N(Cc4ccc5c(c4)OCO5)C(=O)[C@H]3CC[C@H]12,-26.4% [at 11.4 µM] (inactive),
CC1CCCC(C)N1C(=O)C1CC(c2ccc(F)cc2)=NO1 (stereo not given),,10 µM (active)
CCN(CC)CCc1nc(-c2ccccc2)no1,-0.446% [at 25.6 µM] (inactive),
CC(=O)O[C@]12CC[N@+]3(C)CCCC[C@@H]3[C-]1Nc1ccccc12,2.24% [at 11.4 µM] (inactive),
